Reference: PubChem BioAssay (NCI)
This is part of a sample that, as a whole, favours compounds with a hit. Of some 79,000 tested, about 15% had one in any assay. Unmarked numbers belong to inactive results. Calls of active or inactive are those of the source. Cut-off read from the data, not from the text of the source: active = growth inhibition above about 70%; inactive = the rest.

What was measured:
[1] = NCI Yeast Anticancer Drug Screen. Data for the rad50 strain (AID 155);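 note: 0% = growth of vehicle-only cultures of the same strain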; details: S. cerevisiae rad50 strain growth inhibition, active compounds read high
Method in brief: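 Vehicle-treated cultures provide the reference for the growth inhibition reported for compound-exposed, repair-deficient yeast.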

[2] = NCI Yeast Anticancer Drug Screen. Data for the mec2-1 strain (AID 157); details: S. cerevisiae mec2-1 strain, active compounds read high
Method in brief: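 Each compound was tested on mec2-1 yeast, a strain altered in DNA damage repair or cell cycle control. Growth inhibition is reported relative to vehicle.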

[3] = NCI Yeast Anticancer Drug Screen. Data for the sgs1 mgt1 strain (AID 161);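 note: 0% = growth of cultures given vehicle only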; details: S. cerevisiae sgs1 mgt1 strain, active compounds read high
Method in brief: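 Read-out: growth inhibition vs vehicle controls. Cells: mutant yeast strain deficient in DNA damage repair.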

[4] = NCI Yeast Anticancer Drug Screen. Data for the cln2 rad14 strain (AID 165);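 note: 0% = growth equal to vehicle treated cultures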; details: S. cerevisiae cln2 rad14 strain, active compounds read high
Method in brief: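 Test compounds were added to cln2 rad14 yeast cultures; inhibition of growth was then determined by comparison with vehicle treatment.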

[5] = NCI Yeast Anticancer Drug Screen. Data for the bub3 strain (AID 167); details: S. cerevisiae bub3 mutant strain, active compounds read high
Method in brief: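 Mutant yeast screening strain plus compound; vehicle-treated cultures serve as the 0% inhibition reference.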

[6] = NCI Yeast Anticancer Drug Screen. Data for the mlh1 rad18 strain (AID 175); details: S. cerevisiae mlh1 rad18 strain growth inhibition, active compounds read high
Method in brief: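 Inhibition values reflect reduced growth of mutant yeast versus vehicle-treated controls following compound exposure; the mutations affect DNA damage repair.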

[7] = at 5.0 µM (retest, dose inferred, filed as 0.5)
[8] = at 50.0 µM (retest, dose inferred, filed as 5.0)

| SMILES | growth inhibition [1, 7] | growth inhibition [1, 8] | growth inhibition ([1]; at 50.0 µM) | growth inhibition [2, 7] | growth inhibition [2, 8] | growth inhibition ([2]; at 50.0 µM) | growth inhibition [3, 7] | growth inhibition [3, 8] | growth inhibition ([3]; at 50.0 µM) | growth inhibition [4, 7] | growth inhibition [4, 8] | growth inhibition ([4]; at 50.0 µM) | growth inhibition [5, 7] | growth inhibition [5, 8] | growth inhibition ([5]; at 50.0 µM) | growth inhibition [6, 7] | growth inhibition [6, 8] | growth inhibition ([6]; at 50.0 µM) |
| --- | --- | --- | --- | --- | --- | --- | --- | --- | --- | --- | --- | --- | --- | --- | --- | --- | --- | --- |
| O=C1/C(=C\c2ccc(Cl)cc2Cl)Sc2scc(-c3ccc(O)c(O)c3)[n+]21 | 18% | 55% | 86.2% (active) | 6% | 67% | 76.9% (active) | 15% | 71% (active) | 97.8% (active) | 1% | 71% (active) | 46.5% | -10% | 81% (active) | 85.7% (active) | 28% | 68% | 91.8% (active) |
| Oc1c(Cl)cc(C(c2cc(Cl)c(O)c(Cl)c2)C(Cl)(Cl)Cl)cc1Cl | 94% (active) | 98% (active) | 98.8% (active) | 95% (active) | 99% (active) | 99.1% (active) | 81% (active) | 99% (active) | 99.3% (active) | 99% (active) | 98% (active) | 98.5% (active) | 96% (active) | 99% (active) | 98.8% (active) | 92% (active) | 98% (active) | 98.6% (active) |
| Cc1ccc(OCC2CO2)c(Br)c1 (configuration not stated) | 11% | 66% | 78.2% (active) | 1% | 19% | 5.95% | 15% | 71% (active) | 49.6% | 4% | 15% | -44.6% | -1% | 1% | -13.2% | 17% | 84% (active) | 24.1% |
| C1CCC(CC[N+]23CC[N+](CCC4CCCC4)(CC2)C3)C1 | 1% | 33% | 62.3% | -8% | 34% | -14.4% | 12% | 72% (active) | 45.3% | 2% | 15% | -8.6% | 2% | 25% | 11.6% | 24% | 59% | 40% |
| COc1ccccc1N=Nc1c(N)nc(N)[nH]c1=O | 4% | 14% | 6.4% | -10% | 16% | 1.05% | -17% | 14% | -2.05% | 0% | -7% | 11.6% | -2% | -2% | 52.5% | 15% | 20% | 9.8% |
| FC(F)(F)COP1(OCC(F)(F)F)=NP(OCC(F)(F)F)(OCC(F)(F)F)=NP(c2ccccc2)(c2ccccc2)=N1 | 0% | -4% | 25.9% | -1% | -1% | 25.4% | 3% | -1% | 38.1% | 2% | -6% | 2.45% | -5% | -8% | -3.05% | 11% | 0% | 56.1% |
| O=C1c2cccc3cc([N+](=O)[O-])cc(c23)C(=O)N1O | 34% | 56% | 82.7% (active) | 15% | 32% | 91.3% (active) | 13% | 37% | 81.2% (active) | 20% | 35% | 32.4% | 18% | 64% | 70.5% (active) | 31% | 71% (active) | 80.7% (active) |
| N#CC=Cc1ccc([N+](=O)[O-])s1 (mixture of isomers) | 41% | 99% (active) | 89.8% (active) | 39% | 98% (active) | 90.8% (active) | 59% | 99% (active) | 90.8% (active) | 32% | 99% (active) | 90.8% (active) | 70% (active) | 99% (active) | 88.5% (active) | 50% | 98% (active) | 91.1% (active) |
| CC(=O)OC1C(OC(C)=O)C2C(C)CC3OC(=O)C(C)C3CC2(C)C1OC(C)=O (configuration not stated) | -7% | 71% (active) | 78.2% (active) | 2% | 82% (active) | 77.2% (active) | -6% | 69% | 73.6% (active) | 34% | 46% | 32.4% | 9% | 80% (active) | 67% | -18% | 81% (active) | 72.7% (active) |
| Cn1c(=S)c2[nH]c(=S)[nH]c2n(C)c1=O | 85% (active) | 91% (active) | 97.2% (active) | 91% (active) | 92% (active) | 96.7% (active) | 94% (active) | 96% (active) | 96.7% (active) | 78% (active) | 47% | 80.3% (active) | 91% (active) | 89% (active) | 96.7% (active) | 92% (active) | 93% (active) | 97.2% (active) |
| CC1(CO)CCCC2(C)C3=C(CCCC3)CCC12 (configuration not stated) | -102% | 94% (active) | -3.55% | -56% | 96% (active) | 52.1% | -60% | 96% (active) | 46.1% | -60% | 95% (active) | 10.1% | -67% | 95% (active) | 42% | -108% | 95% (active) | 46.4% |
| Cc1c(NC(=O)/C(=N/NC(=S)N=N)C2C(=O)CC(C)(C)CC2=O)c(O)c2ccccc2c1O | 14% | 98% (active) | 95.3% (active) | 7% | 99% (active) | 81.2% (active) | 7% | 99% (active) | 84.8% (active) | -1% | 99% (active) | 47% | 16% | 98% (active) | 90.9% (active) | 9% | 98% (active) | 93% (active) |
| Cc1cc(C(=O)O)c(C)cc1SSc1cc(C)c(C(=O)O)cc1C | -12% | 72% (active) | 51.4% | 11% | 74% (active) | 9.25% | 4% | 76% (active) | 54.7% | -5% | 70% (active) | 3.7% | -13% | 63% | 41.4% | -3% | 81% (active) | 69.2% |
| CCCCN(CCCC)/N=C\C1=C2NC(=O)/C(C)=C\C=C/C(OC)C(OC(N)=O)/C(C)=C/C(C)C(O)C(OC)CC(C)CC(=C(OC)C1=O)C2=O (configuration not stated) | 2% | 81% (active) | 54.4% | -2% | 87% (active) | 48.4% | -4% | 89% (active) | 47.9% | -8% | 78% (active) | 47.6% | -3% | 32% | 44% | -2% | 80% (active) | 60.5% |
| O=C1c2ccc(O)c(O)c2C(=O)c2cccc(O)c21 | 68% | 72% (active) | 28.1% | 30% | 49% | 3.9% | 83% (active) | 84% (active) | 36.6% | 34% | 46% | 22.7% | 91% (active) | 93% (active) | 18.4% | 83% (active) | 88% (active) | 26.3% |
| [N-]=[N+]=NCC(O)c1ccc2c(c1)[nH]c1ccccc12 (configuration not stated) | -11% | 30% | 47.9% | -7% | 30% | 29.6% | -5% | 41% | 27.6% | -8% | 23% | 81.8% (active) | -4% | 36% | 64% | 24% | 68% | 75.4% (active) |
| O=C(c1ccccc1)c1cn(/N=C\c2ccccc2)c(=O)nc1-c1ccccc1 | -3% | 61% | 88.5% (active) | -13% | 96% (active) | 80.2% (active) | 2% | 94% (active) | 90.9% (active) | 11% | 95% (active) | 87.4% (active) | 16% | 97% (active) | 89% (active) | -1% | 95% (active) | 84.5% (active) |
| CCCCNCCC1(c2ccccc2)C(=O)Oc2ccccc21 (configuration not stated) | -5% | 14% | 63.2% | -4% | 18% | 57.5% | -5% | 35% | 59.9% | 0% | -17% | 46.2% | -5% | -12% | -9.45% | -7% | 10% | 53% |
| CCCCCCCCCCOC1C(C(O)CNCCCN(C)C)OC2OC3(CCCCC3)OC21 (configuration not stated) | 1% | 97% (active) | 91.9% (active) | -27% | 98% (active) | 93.2% (active) | 7% | 98% (active) | 91% (active) | 21% | 97% (active) | 90.3% (active) | -24% | 98% (active) | 89% (active) | 5% | 97% (active) | 90.2% (active) |
